# From PubChem BioAssay AID504942 (Broad Institute, 2011)
# Entries with a potency or affinity are not part of this list. The source made the active and inactive calls. The rule behind the calls is not given here.
# Assay: toxicity to human HeLa cells – cell-based, 48 h, plate reader, cherry-picks, cytotoxicity control, dose response (AID 504942)
# Conditions: series mostly up to 38 µM
row,Structure (SMILES),outcome
1,Clc1ccc2scc(CN3CCCCC3)c2c1,inactive
2,O=C(/C=C/c1cccs1)c1cc(Cl)ccc1O,inactive
3,CCOC(=O)N1CCN(c2ccc(Cl)cc2)CC1,inactive
4,CCOC(=O)CC(C#N)c1cn(C)c2ccccc12 (centres undefined),inactive
5,CCCCCC1CC(COc2ccccc2)OC1=O (centres undefined),inactive
6,Cc1ccc(C)c(S(=O)(=O)NC2CCSC2=O)c1 (centres undefined),inactive
7,COC(=O)c1ccc(OC(=O)c2cccs2)cc1,inactive
8,N#CC(c1ccc(Cl)nn1)c1ccccc1Cl (centres undefined),inactive
9,COC(=O)c1ccc(OC(=O)c2ccco2)cc1,inactive
10,N#CC(c1cccc(Cl)c1)c1ncc(C(F)(F)F)cc1Cl (centres undefined),inactive
11,Cn1cccc1C(C#N)c1ccccc1C#N (centres undefined),inactive
12,O=C1C2C(C(=O)N1Cc1ccco1)C1C=CC2C12CC2 (centres undefined),inactive
13,N#CCn1c(C2CCCCC2)nc2ccccc2c1=O,inactive
14,O=C(NC1CCCCCCC1)c1cccc(Cl)c1,inactive
15,N#CC(c1ccc(Cl)cc1)c1ncc(C(F)(F)F)cc1Cl (centres undefined),inactive
16,Cc1cccc(NC(=O)Nc2cc(C)on2)c1,inactive
17,O=C1C=C(c2cccc(Cl)c2)C[C@@H](c2ccc(F)cc2)C1,inactive
18,COc1ccc(/C=C/C(=O)c2ccoc2)cc1,inactive
19,Cc1cc(NC(=O)c2cc([N+](=O)[O-])ccc2Cl)no1,inactive
20,N#CC(c1ccc(Cl)nn1)c1ccc(Cl)cc1Cl (centres undefined),inactive
21,O=CNC1(c2ccccc2)CCCCC1,inactive
22,N#CC(c1ccc(Cl)cc1)c1ccc(Cl)nn1 (centres undefined),inactive
23,O=C1C2C3C=CC(C4CC34)C2C(=O)N1Cc1ccco1 (centres undefined),inactive
24,Cc1cccc(C(C#N)c2ccc(Cl)nn2)c1 (centres undefined),inactive
25,N#Cc1cc(-c2ccccc2)cnc1Cl,inactive
26,COc1ccc(CNCc2cccc(Cl)c2)cc1,inactive
27,Cc1cc(C)nc(N(C#N)Cc2cccc([N+](=O)[O-])c2)n1,inactive
28,CC(C)N=C(NC#N)SCc1ccccc1F,inactive
29,CCOc1ccc(-n2cccc2C=O)cc1,inactive
